Active and inactive are the calls of the source. The calls were made as follows: active = hit-call score of the fitted dose curve at least 0.9, where 1 is the maximum; inactive = score below 0.9.
Experiment: ATG_TCF_b_cat_CIS: Attagene CIS-FACTORIAL HepG2 Assay for human T-Cell-Factor with beta-catenin (TCF/b-cat) (AID 2282965)
Conditions: HepG2 TCF/beta-catenin cis-reporter transcription, actives raise or lower the signal
Method: ATG_CIS is a cell-based, multiplexed-readout assay that uses HepG2, a human liver cell line, with measurements taken at 24 hours after chemical dosing in a 24-well plate.ATG_TCF_b_cat_CIS is one of 52 assay component(s) measured or calculated from the ATG_CIS assay. It is designed to make measurements of mRNA induction, a form of inducible reporter, as detected with fluorescence intensity signals by Reverse transcription polymerase chain reaction (RT-PCR) and Capillary electrophoresis technology.Data from the assay component ATG_TCF_b_cat_CIS was analyzed into 1 assay endpoint. This assay endpoint, ATG_TCF_b_cat_CIS, was analyzed with bidirectional fitting relative to DMSO as the negative control and baseline of activity. Using a type of inducible reporter, measures of mRNA for gain or loss-of-signal activity can be used to understand the reporter gene at the transcription factor-level as they relate to the gene TCF7 and TCF7L2 and LEF1 and TCF7L1. Furthermore, this assay endpoint can be referred to as a primary readout, because this assay has produced multiple assay endpoints where this one serves a reporter gene function. To generalize the intended target to other relatable targets, this assay endpoint is annotated to the dna binding intended target family, where the subfamily is HMG box protein.
Human liver HepG2 cells are transiently transfected with multiple reporter transcription units (MRTUs) in 6-well plates using FuGene 6 reagent (Roche; 3 ml FuGene/1 mg DNA). The MRTU constructs are regulated by a cis-regulating element (promoter). […] A major difference between the CIS and TRANS system is that in CIS activities of endogenous TFs are measured, whereas the TRANS assay evaluates changes in activities of exogenous, chimeric NR-Gal4 proteins. […] At the end of 24 hour incubation, total RNA was isolated using TriZol reagent (Invitrogen). The isolated RNA is then reverse-transcribed using oligo(dT) primer and Mo-MLV reverse transcriptase (Invitrogen) with DNAse I (Ambion) treatment for 30 min. The one-tenth of the produced cDNA was amplified by PCR using Taq DNA polymerase (Invitrogen) and two reporter sequence-specific primers. The PCR products were fluorescently labeled by primer extension with 6-arboxyfluorescein (6-FAM) 5'-labeled reporter sequence-specific primer (2 min at 95 C, 20 s at 68 C and 10 min at 72 C) and these products were digested with 5U of HpaI (New England Biolabs) for 2h at 37 C. The fragments were purified using Qiaquick PCR columns (Qiagen), analyzed on an ABI 3130xL genetic analyzer (Applied Biosystems) with peak positions identified by using a set of X-rhodamine (ROX)-labeled MapMarker1000 molecular weight standards (BioVentures). The raw capillary electrophoresis data was processed using Attagraph software (Attagene).

outcome, inactive:
CCCCC1CCC(O)CC1 (stereo not given), CN(C)C(=S)SC(=S)N(C)C, CCOC(=O)c1ccc(N)cc1, c1ccc2[nH]cnc2c1, CCCCC(CC)COC(C)=O (stereo not given), O=C(O)CNc1ccccc1, CC1(C)C(=O)N(Cl)C(=O)N1Br, CC1CCC(C(C)C)C(O)C1 (stereo not given), Cc1ccc(S(N)(=O)=O)cc1, C=CC(=C)CCCC(C)(C)OC(C)=O, CCC1(C)NC(=O)NC1=O (stereo not given), CCOCCOCCOCC, O=[N+]([O-])c1ccc(O)cc1C(F)(F)F, CC(=O)Nc1ccc(C(=O)CCl)cc1, CC(C)(CO)[C@@H](O)C(=O)NCCC(=O)O, CCCCCCCCCC(C)C=O (stereo not given), C=Cc1ccc(C)cc1, CCCCCCCCCCCCCCN(CCO)CCO, c1ccc(Oc2ccccc2)cc1, CC=Cc1ccc(OC)c(OC)c1, COC(=O)c1ccc([N+](=O)[O-])cc1, C=C(C)C1CC=C(C)C(=O)C1 (stereo not given), CCOc1ccc(NC(=O)CC(C)O)cc1 (stereo not given), CC(O)C1CCCCC1 (stereo not given), COS(=O)(=O)O, C=C(C)C(=O)OCCOC1CC2CC1C1C=CCC21 (stereo not given), O=C(O)c1ccc(O)cc1, CCC1CCCCC1, Cc1ccc(C)o1, CCOC(=O)CCc1ccccc1, COc1cc(Cl)c(OC)cc1N, COCCOC(=O)c1ccccc1C(=O)OCCOC, COc1cc([C@@H]2c3cc4c(cc3[C@@H](O[C@@H]3O[C@@H]5CO[C@@H](C)O[C@H]5[C@H](O)[C@H]3O)[C@H]3COC(=O)[C@H]23)OCO4)cc(OC)c1O, COC(=O)c1ccc(OC)cc1, Cc1occc(=O)c1OC(=O)C(C)C, CCCCC(CC)COC(=O)c1ccc(O)cc1 (stereo not given), COC(CC(C)CCCC(C)(C)O)OC (stereo not given)

AC50, active:
CCCCCc1ccco1 70 µM, Oc1c(Cl)cc(Cl)c(Cl)c1Cc1c(O)c(Cl)cc(Cl)c1Cl 11.1 µM, CCOC(=O)C1OC1c1ccccc1 (stereo not given) 48 µM
